Screening data from PubChem.
This excerpt belongs to a sample that is enriched for hits.
Tgondii IFNg: blocks Toxoplasma gondii growth in the presence of IFN-gamma; activity change, negative = inhibition, % (concentration not given with the values); 69,000 tested, 3.8% active; Toxoplasma gondii growth in IFN-gamma-treated host cells; hits give low values; in the data active = activity change below about -70%, passing the limit was not always enough;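 note: host cells are HeLa cells infected with Toxoplasma gondii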
Numbers without * were called inactive; ! = a repeat was not active.

SMILES | Tgondii IFNg
O=C(c1ccco1)N1CC[C@@H]2[C@@H](CO[C@@H]2CNc2ncccn2)C1 | -65.4
Cc1oc(-c2ccc(NC(=O)c3c(F)cccc3Cl)cc2)nc1Cn1cccn1 | 65.2
CCN1c2cc(C)ccc2-n2cccc2C12CCN(C(=O)NCc1ccco1)CC2 | 41.5
COc1ccc(-c2nnc(-c3nc(NCc4ccccc4C)c4ccccc4n3)o2)cc1 | 32.0
Cc1ccccc1N1CCCN(Cc2nc[nH]c2C)CC1 | -3.3
Cn1cc(-c2ccncc2)c(-c2ccc(CNC(=O)COCC3CCCCO3)cc2)n1 (stereo not drawn) | -92.0*
O=C1CCc2cc(NC(=O)c3n[nH]c4ccccc34)ccc2N1 | 137.3
COc1ccc(C=O)c(OC)c1 | 10.2
CC(C)CN(C)C(=O)c1ncn2c1CN(CC1CC1)S(=O)(=O)c1ccccc1-2 | -8.2
Cc1ccc(S(=O)(=O)N2CSC[C@@H]2C(=O)NCCc2csc(-c3ccccc3)n2)cc1C | -67.2
CCCN1C(=O)CCc2cc(NC(=O)Cc3ccc(Cl)cc3)ccc21 | -8.9
Cc1ccc(-c2nc(CNS(=O)(=O)c3c(C)cc(C)cc3C)c(C)o2)cc1 | -22.9
CN(C)CCN1C2(CCN(Cc3nccs3)C2)c2ccccc2S1(=O)=O (stereo not drawn) | 0.2
Cc1ccc2[nH]c3c(=O)n(CCC(=O)NCc4ccncc4)cnc3c2c1 | 15.1
Cc1cnc(CNC(=O)c2nc(-c3cn(Cc4ccccc4)c(C)n3)n3ccccc23)cn1 | -2.3
Cc1cc(-c2ccc3c(c2)OCO3)cnc1N | 51.8
CC(=O)N1CCCn2nc(C(=O)NCc3ccc4sccc4c3)cc2C1 | 16.0
O=S(=O)(O)c1cc(I)c(O)c2ncccc12 | 9.9
Cc1ccc(OCc2occc2C(=O)N2CCC(O)(CN(C)C)C2)cc1 (stereo not drawn) | -45.3
O=c1c2c([nH]c3ccc(Br)cc13)CCCC2 | -94.3*
CN(C)c1ncc2c(n1)[C@H]1CN(Cc3ccccc3F)C[C@@H]1S(=O)(=O)C2 | -102.7*
CNC(=O)Cc1ccc(-c2c(Cl)cccc2OC)cc1 | 1.9
COc1ccc(CNc2nc(-c3nnc(-c4cccc(C)c4)o3)nc3ccccc23)cc1 | 108.8
CCc1nc(CN2CCC(=O)N(Cc3ccc(F)cc3)C(C(C)C)C2)cs1 (stereo not drawn) | 5.8
Cc1ccc2[nH]c3c(c2c1)CN(C)CC3 | 12.1
SMILES | Tgondii IFNg
CCNC(=O)c1noc(-c2cc(C(C)C)c(O)cc2O)c1-c1ccc(CN2CCOCC2)cc1 | -88.4*
OC(CNCc1cc2ccccc2s1)C(F)(F)F (stereo not drawn) | -86.0*
CCN1c2cc(C)ccc2-n2cccc2C12CCN(C(=O)Nc1ccccc1OC)CC2 | -88.2*
O=C(Cn1ncc2ccccc2c1=O)Nc1ccc2c(c1)CN(Cc1ccccc1)C2 | 2.1
CCN1C(=O)CCc2cc(NS(=O)(=O)c3c(C)noc3C)ccc21 | -17.7
O=C(NCc1cccnc1)c1ccccc1NS(=O)(=O)c1cccs1 | 27.9
Cc1ncc(CO)c(CN(C)Cc2nc(C3CC3)no2)c1O | 7.0
COc1ccccc1-n1c(=O)n(Cc2nc(-c3cccc(C)c3)oc2C)c(=O)c2c(C)cc(C)nc21 | 15.4
CC(C)CCN1c2nc(Nc3cc(F)c(O)c(F)c3)ncc2N(C)C(=O)C1C (stereo not drawn) | -83.6*
COc1cccc(CC(=O)N2CCC3(CC2)Nc2ccc(Cl)cc2-n2cccc23)c1 | 29.4
CCCc1cc(-c2cc(NC3CCNCC3)nc3[nH]ccc23)nc(C)n1 | -80.4*
Cn1cc(N2CC3(CNCCOC3)OCC2=O)cn1 (stereo not drawn) | -33.3
Cn1nnc2cc(C(=O)N3CCC(CO)(CCCc4ccccc4)CC3)ccc21 | -12.8
COc1ccc(-c2nc[nH]c2-c2ccccc2)cc1CN(C)C | -3.6
CO[C@H]1CN(C)C(=O)c2ccc(NC(=O)c3nc4ccccc4s3)cc2OC[C@H](C)N(Cc2cccnc2)C[C@H]1C | -112.9*
COC(C(=O)N1CCC2(CCCO2)CC1)c1ccccc1 (stereo not drawn) | 1.2
CC(C)(C)NC(=O)C(c1ccccc1)N(C(=O)c1csnn1)c1cccc2ccccc12 (stereo not drawn) | -41.1
CC(=O)N1CCC(C(=O)NCc2ccccc2)(N(C(=O)c2ccc(C)cc2)c2ccc(C(C)C)cc2)CC1 | -97.5*
CN1CC2(CCCN(Cc3cccc(OCC(=O)O)c3)C2)OC1=O (stereo not drawn) | 1.6
CCOC(=O)c1oc2ccc(CNC3CCCCC3)c(Cl)c2c1C | -9.2
Cc1ccc(CNC(=O)c2nc(Nc3cccc(C)c3)c3ccccc3n2)cc1 | -79.3*
CCCCNc1nc(C(=O)OCC)nc2ccccc12 | 0.6
O=C1NCC(c2ccc(Cl)cc2)Cc2[nH]c(Cc3cccnc3)nc21 (stereo not drawn) | -44.4
CCc1ccccc1NC(=O)N1CCC2(CC1)c1cccn1-c1ccc(C)cc1N2CC | 205.9
CCSc1nc(CC(=O)NCCc2nc(C)c(C)s2)cs1 | 32.1
SMILES | Tgondii IFNg
Cc1cccc(CN2CCCC3(CCN(CC(=O)N(C)C)C3=O)C2)n1 (stereo not drawn) | 3.6
CCCCOc1ccc(C(=O)NCCc2sc(-c3cccc(F)c3)nc2C)cc1 | -94.4*
N#Cc1cnc(SCc2cc(=O)[nH]c3ccccc23)nc1N | -100.5*
Cc1ccccc1-n1cc(-c2ccnc(NC3CCNCC3)n2)cn1 | -25.8
Cc1nn(C)cc1C(C)NC1CCN(c2ccc(C(=O)NC3CCCC3)cc2)CC1 (stereo not drawn) | 6.8
CCc1cc(CN(C)C(=O)c2cc(C)nc3ccc(C)cc23)on1 | -21.3
CC1CCCCN1CCCNC(=O)c1nc(-c2ccc(Cl)cc2)n2c1CCCCC2 (stereo not drawn) | -37.4
CCOc1ccccc1CNc1nc(-c2nnc(-c3ccc(OC)cc3)o2)nc2ccccc12 | -13.1
CO[C@H](C(=O)NC1CCN(Cc2cccc(O)c2)CC1)c1ccccc1 | -5.5
CC1CCCC(C)N1C(=S)NCCCN1CCOCC1 (stereo not drawn) | -79.6*
N#Cc1cc2c(ccc3ccccc32)oc1=N | 142.2
COc1cccc(CN2CCN(C(=O)c3cc4nc(C)cc(C)n4n3)[C@@H](C)C2)c1 | 19.0
Cc1nc(-c2ccc(Cl)cc2)sc1CCNC(=O)C(C)(C)C | 132.6
CCOc1ccc(Nc2nc3ccccc3nc2Nc2ccc(OCC)cc2)cc1 | -100.0*
Nc1ccc(-c2ccc(C3CCCN(C(=O)Cc4ccc5c(c4)CCCO5)C3)nc2)cn1 (stereo not drawn) | -46.5
COc1ccc(CCNC(=O)c2nnn(Cc3nc(-c4ccc(C)cc4)oc3C)c2C)cc1OC | 16.5
CN1C[C@@H](C(=O)NCCc2cccs2)C[C@@H]2OCC[C@@H]21 | -2.5
CCOc1ccc(NC(=O)Cn2ncc3c(N4CCC(C)CC4)ncnc32)cc1 | -30.8
CCN(CC)c1cc(C)nc2nc(CN3CCC(N4CCCCC4)CC3)nn12 | 1.7
CCOC(=O)C1C(=O)NC(N2CCN(CC)CC2)=NC1C(C)C (stereo not drawn) | 167.0
N#CCSC1=Nc2ccccc2C2=NC(CC(=O)NCc3ccc(F)cc3)C(=O)N12 (stereo not drawn) | 29.6
Cc1ccc2c(c1)c(-c1nc(CC3CCN(C)CC3)no1)nn2C | -5.9
COCC(NS(=O)(=O)NCc1ccccc1)c1ccccn1 (stereo not drawn) | 1.2
